Test results reported in PubChem BioAssay (EPA / NIEHS).
Values joined by “and” are separate entries in the source; they are usually repeats but may differ in a detail not shown here. Equal entries are not always repeated. Active and inactive are the calls of the source. How the source made its calls: active means hit-call score of the fitted dose curve at least 0.9, where 1 is the maximum; inactive means score below 0.9.

read-out: Matrix Metallopeptidase 9 (MMP9), MMP9 (gene 4318); test: BSK_KF3CT_MMP9: BioMAP Diversity Plus: KF3CT Assay for Matrix Metallopeptidase 9 (MMP9) Biomarker Activity (AID 2283074); conditions: primary human keratinocytes with fibroblasts; actives raise or lower the signal
Description: BSK_KF3CT is a cell-based, multiplexed-readout assay that uses keratinocytes and foreskin fibroblasts, a human skin primary cell co-culture, with measurements taken at 24 hours after chemical dosing in a 96-well plate.BSK_KF3CT_MMP9 is an assay component measured in the BSK_KF3CT assay. It measures MMP-9 antibody related to regulation of gene expression using ELISA technology.Data from the assay component BSK_KF3CT_MMP9 was analyzed into 1 assay endpoint. This assay endpoint, BSK_KF3CT_MMP9, was analyzed with bidirectional fitting relative to DMSO as the negative control and baseline of activity. Using a type of binding reporter, gain or loss-of-signal activity can be used to understand changes in the signaling as they relate to the gene MMP9. Furthermore, this assay endpoint can be referred to as a primary readout, because this assay has produced multiple assay endpoints where this one serves a signaling function. To generalize the intended target to other relatable targets, this assay endpoint is annotated to the protease intended target family, where the subfamily is matrix metalloproteinase.
The levels of cell surface (or secreted, indicated by the prefix "s") biomarker endpoints were measured by ELISA. Overt cytotoxicity to cells in confluent adherent cultures (all systems other than the BT system) was assessed by measuring total protein levels using sulforhodamine B (SRB) staining in parallel cultures at the time of biomarker measurements, indicated as SRB endpoints. For proliferation assays for adherent cell types, individual cell types are cultured at sub-confluence and relative cell numbers quantified by SRB staining at time points optimized for each system (48 h: 3C and CASM3C systems; 72 h: BT and HDF3CGF systems; 96 h: SAg system). SRB was performed by staining cells with 0.1% SRB after fixation with 10% TCA and reading wells at 560 nm.Viability and proliferation of PBMC (T cells) was quantified by Alamar Blue reduction for the SAg and BT systems. For PBMC viability (referred to as PBMC Cytotoxicity within the assay endpoint names), cells were plated (75,000/well in a 96-well plate) and then chemical samples added for 1 h before addition of activators, SEB and TSST-1 (20 ng/mL final concentration each). Cells were incubated for 90 h. Then, Alamar Blue (20 uL/well) (Invitrogen, Cat DAL1100) was added for 6 h, and the plates were read with a fluorescence microplate reader at 546/580 nm (excitation/emission). For PBMC proliferation, cells were plated and activated as above but incubated for only 16 h prior to addition of Alamar Blue. Plates were read after 6 h.

Structure (SMILES) | outcome | AC50
CCC(C)=NO | inactive | 
CN(C)Cc1cc(C(C)(C)C)c(O)c(C(C)(C)C)c1 | inactive | 
Sc1nc2ccccc2s1 | inactive | 
CCCCCCC(O)CCCCCCCCCCC(=O)OC (configuration not stated) | inactive | 
CCCCC(CC)COC(=O)C=Cc1ccc(OC)cc1 (configuration not stated) | inactive | 
C1CN(CCOCCN2CCOCC2)CCO1 | inactive | 
CC[N+](CC)(CC(=O)Nc1c(C)cccc1C)Cc1ccccc1 (tested in a mixture with another compound) | inactive | 
COC(=O)/C=C\C(=O)OC | inactive | 
CCCCCCCCCC/C=C/C1CC(=O)OC1=O (configuration not stated) |  | 27.7 µM (active)
CC[N+](CC)(CC(=O)Nc1c(C)cccc1C)Cc1ccccc1 | inactive | 
COc1ccccc1Oc1c(NS(=O)(=O)c2ccc(C(C)(C)C)cc2)nc(-c2ncccn2)nc1OCCO | inactive | 
O=[N+]([O-])c1cc(S(=O)(=O)Nc2ccccc2)ccc1Nc1ccccc1 |  | 31.5 µM (active) and 29.5 µM (active)
CC(C)C1OCCN1CCOC(=O)NCCCCCCNC(=O)OCCN1CCOC1C(C)C (configuration not stated) | inactive | 
Cc1c(C(N)=O)cc([N+](=O)[O-])cc1[N+](=O)[O-] | inactive | 
OC(C(F)(F)F)(C(F)(F)F)C(O)(C(F)(F)F)C(F)(F)F |  | 43 µM (active) and 46.1 µM (active)
CN(C)c1ccc(C(c2ccccc2)c2ccc(N(C)C)cc2)cc1 |  | 13.6 µM (active)
CN(C)CCC(c1ccc(Cl)cc1)c1ccccn1 (configuration not stated) | inactive | 
CCC[Si](OC(C)=O)(OC(C)=O)OC(C)=O | inactive | 
Oc1cccc2ccccc12 | inactive | 
CCCCCCCCCCC1CO1 (configuration not stated) |  | 36.1 µM (active)
COc1cc(CNC(=O)CCCC/C=C/C(C)C)ccc1O | inactive | 
O=C(C(=O)c1ccccc1)c1ccccc1 | inactive | 
CCCCCCCCCCCCCCCCCC[N+](C)(C)C |  | 3.32 µM (active)
Cc1cccnc1 | inactive | 
Cc1cc(-n2nc3ccc(Cl)cc3n2)c(O)c(C(C)(C)C)c1 | inactive | 
COc1ccc(C(=O)c2ccccc2O)c(O)c1 | inactive | 
CC(C)CC(=O)CC(C)CC(C)C (configuration not stated) |  | 36.4 µM (active)
